In paper PMC4336329 (PLoS ONE, 2015):
The whole screen tested about 310,000 compounds, of which about 14,000 (4.5%) showed an effect of 50% or more. Effects have a minus sign here. The sample as a whole holds a higher share of strong results than the screen did.

The compounds below were run against human ether-à-go-go-related gene (hERG) potassium channel (human, UniProt Q12809) (assay: primary screen, population patch clamp on CHO cells stably expressing hERG; higher = less effect of the substance).
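Further: peak tail current of the secondary pulse compared with the same well before compound.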

Sequence of human ether-à-go-go-related gene (hERG) potassium channel (Q12809 whole entry, looked up): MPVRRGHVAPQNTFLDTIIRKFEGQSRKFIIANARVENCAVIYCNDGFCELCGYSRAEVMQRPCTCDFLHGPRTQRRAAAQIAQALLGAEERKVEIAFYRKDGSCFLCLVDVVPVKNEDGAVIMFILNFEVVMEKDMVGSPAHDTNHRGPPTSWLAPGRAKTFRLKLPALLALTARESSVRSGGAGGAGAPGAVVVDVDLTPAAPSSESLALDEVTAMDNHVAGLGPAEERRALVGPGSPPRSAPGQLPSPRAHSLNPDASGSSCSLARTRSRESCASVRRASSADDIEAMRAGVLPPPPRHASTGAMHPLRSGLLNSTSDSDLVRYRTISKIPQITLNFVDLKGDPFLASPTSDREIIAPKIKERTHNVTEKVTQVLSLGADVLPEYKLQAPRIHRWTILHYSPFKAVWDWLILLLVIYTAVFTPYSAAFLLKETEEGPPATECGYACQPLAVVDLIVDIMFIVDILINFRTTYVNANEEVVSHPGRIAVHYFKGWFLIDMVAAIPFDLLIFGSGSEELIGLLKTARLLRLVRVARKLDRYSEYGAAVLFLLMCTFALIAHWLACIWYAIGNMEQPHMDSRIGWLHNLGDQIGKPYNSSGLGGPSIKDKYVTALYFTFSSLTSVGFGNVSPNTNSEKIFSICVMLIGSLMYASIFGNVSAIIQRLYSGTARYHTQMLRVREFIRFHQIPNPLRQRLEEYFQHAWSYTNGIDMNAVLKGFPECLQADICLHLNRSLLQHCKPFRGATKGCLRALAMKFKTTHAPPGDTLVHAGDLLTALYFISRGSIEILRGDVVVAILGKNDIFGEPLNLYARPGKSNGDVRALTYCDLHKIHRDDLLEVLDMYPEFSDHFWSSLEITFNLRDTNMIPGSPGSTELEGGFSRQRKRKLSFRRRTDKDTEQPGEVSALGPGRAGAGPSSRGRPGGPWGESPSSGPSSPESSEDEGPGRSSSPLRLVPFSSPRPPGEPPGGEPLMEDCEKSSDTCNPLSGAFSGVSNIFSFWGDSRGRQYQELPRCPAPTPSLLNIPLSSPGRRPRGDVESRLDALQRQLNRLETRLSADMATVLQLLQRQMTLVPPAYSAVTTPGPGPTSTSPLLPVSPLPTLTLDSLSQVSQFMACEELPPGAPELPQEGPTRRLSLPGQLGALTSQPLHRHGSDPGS

SMILES | hERG current change (%, negative = inhibition) at 10uM [%]
COC(=O)c1cccc(N(C(=O)CNC(=O)c2ccco2)C(C(=O)NC2CCCC2)c2ccco2)c1 (stereo not shown) | 6.89
c1ccc(Cc2nc3ccccc3n2Cc2ccccc2)cc1 | -53.4
CCOc1ccc(S(=O)(=O)N2CCOCC2)cc1NC(=O)CSCc1c(C)noc1C | -17.3
COc1ccc(-n2c(=S)[nH]c3ncccc3c2=O)cc1 | 7.98
N/C(Cc1ccc([N+](=O)[O-])cc1)=N\OC(=O)c1ccc([N+](=O)[O-])cc1 | -57.6
O=[N+]([O-])c1cccc(C2N3CCCN23)c1 (stereo not shown) | 12.3
Oc1ccccc1/C=N/N1CCCCC1 | 6.81
COc1ccc(-c2ccc(SCc3cccnc3)nn2)cc1OC | 29
Cc1ccc2nc(-c3ccccc3)c(CN3CCN(c4ccccc4F)CC3)n2c1 | 1.85
O=C(NCCCN1CCN(c2ccccc2F)CC1)Nc1ccccc1[N+](=O)[O-] | -72.1
CC(C)(C)c1ccc(C(=O)c2c[nH]c(C(=O)NCCCn3ccnc3)c2)cc1 | -71.3
CN(C(=O)CC1C(=O)NCCN1Cc1c(F)cccc1Cl)C1CCOCC1 (stereo not shown) | 17.9
CC(=O)Nc1c(C(=O)O)oc2ccc(Cl)cc12 | 2.23
COc1ccc(-c2cc(=O)oc3c(C)c(OC(C)C(=O)N4C[C@H]5C[C@@H](C4)c4cccc(=O)n4C5)ccc23)cc1 (stereo partly shown) | -47.2
Cc1ccc(C)c(OC(=O)C2CSC3(C)CCC(=O)N23)c1C (stereo not shown) | -7.46
Cc1ncc([N+](=O)[O-])n1CCOC(=O)NC(Nc1ccc(F)cc1)C(Cl)(Cl)Cl (stereo not shown) | -54.6
N/C(=N\OC(=O)c1ccccc1)c1ccccn1 | 12.9
C/C(=N\NC(=O)CN1CCN(Cc2ccccc2)CC1)c1cccs1 | -50.9
CN1C(C(=O)NCc2ccccc2)CC2Cn3c(nc4cc5ccccc5cc43)C21 (stereo not shown) | -67.9
CCN1CC2C3CCC(C)(O3)C2C1 (stereo not shown) | -73.1
Cc1ccc(-c2nc3ccccc3c(=O)n2-c2ccc(O)cc2)cc1 | -3.92

SMILES | hERG current change (%, negative = inhibition) at 10uM [%]
COc1ccc(NC(=O)CNC(=O)C2CCCCC2)cc1 | 18.1
Cc1ccc(NC(=O)OCCN2CCN(S(=O)(=O)c3ccc(C)cc3)CCC2=O)cc1 | -18.5
Cc1nn(Cc2ccccc2)c(C)c1NC(=O)c1cccs1 | 14
O=C(NCC1CC1)c1onc(CSc2ccc(F)c(F)c2)c1C(=O)NCC1CC1 | -56.1
CNC(=O)Nc1ccc(Cl)cc1 | 7.56
CC(=O)NC12CC3CC(C1)CC(C(=O)Nc1nccs1)(C3)C2 | 6.58
CN(Cc1nccs1)C(=O)C1CCC(=O)N(Cc2ccccc2F)C1 (stereo not shown) | -16.1
CCOC(=O)C1CCN(CC(C)(C)NS(=O)(=O)c2ccc(C)cc2)CC1 | -4.95
CC(=O)NCc1ccc(S(=O)(=O)NC(C)CCc2ccccc2)cc1 (stereo not shown) | 13.3
CS(=O)(=O)N(CC(=O)N1CCCCCC1)c1cccc([N+](=O)[O-])c1 | -32.7
Cc1cc(NC(=O)CSc2nncc(=O)n2N)no1 | 1.99
CCOc1ccc(-n2c(C)cc(/C=C3/C(=N)N4C(=NC3=O)SN=C4S(C)(=O)=O)c2C)cc1 | -53.4
O=C(Cn1c(=O)c2cccn2c2ccccc21)NCCCN1CCCCC1 | 3.5
CCn1ncc(Br)c1C(=O)Nc1ccc(Cl)cn1 | -7.49
O=C(NC1CCS(=O)(=O)C1)c1ccc(-c2ccc(Br)cc2)o1 (stereo not shown) | -20.9
COc1ccc(NC(=O)c2ccc(-n3cncn3)c([N+](=O)[O-])c2)cc1OC | -2.52
Cc1nnc2ccc(N3CCCCC3)nn12 | 6.15
CCOC(=O)/C=C/C(=O)OCC(=O)N1CCN(C(=O)c2ccco2)CC1 | 9.59
Cc1ccc(N2CC(C(=O)N3CCCc4ccccc43)CC2=O)cc1 (stereo not shown) | -18.8
O=C(Nc1ccccc1)N(CCc1nc2ccccc2[nH]1)C1CCCC1 | -24
CCOC(=O)C1(Cc2ccccc2Cl)CCN(C(=O)c2cnccn2)CC1 | -20.2

SMILES | hERG current change (%, negative = inhibition) at 10uM [%]
O=C1CCN(Cc2ccccc2)CCN1[C@H](COc1ccccc1)c1ccccc1 | -57.9
Cc1cc(C)nc(N(C#N)Cc2cccc3ccccc23)n1 | 3.61
CCN1CCN(CCn2c(=S)[nH]c3ccccc3c2=O)CC1 | -10.5
CCN1CCCC1CNS(=O)(=O)c1ccc(F)c(Cl)c1 (stereo not shown) | 9.12
COc1ccc(N(C)S(=O)(=O)c2cccc(C(=O)NC3CCCC3)c2)cc1 | -9.64
COC(=O)C(C(=O)OC)C(C[N+](=O)[O-])c1ccc(OC)cc1 (stereo not shown) | -6.91
Cc1ccc(N2CC(NC(=O)N3CCN(C(=O)c4ccco4)CC3)CC2=O)cc1 (stereo not shown) | -52.6
O=C(NCc1ccncc1)C(=O)NCC1OCCCN1S(=O)(=O)c1cc(F)ccc1F (stereo not shown) | 4.86
CCCNC(=O)c1onc(CS(=O)(=O)c2cccc(OC)c2)c1C(=O)NCCC | -12.5
CCOC(=O)C1(CCc2ccccc2)CCN(Cc2ccccn2)CC1 | -74.3
O=C1c2cccc3cccc(c23)C(=O)N1CC1CCN(S(=O)(=O)c2ccc(F)cc2)CC1 | 2.54
N#Cc1c(C(F)(F)F)cc(-c2ccccc2)nc1SCC(=O)N1CCOCC1 | -8.28
COc1ccccc1Nc1nc(-c2ccccc2)nc2ccccc12 | 23.5
O=C(NCc1ccc2c(c1)OCO2)c1ccc(CS(=O)Cc2cccc(Cl)c2)o1 (stereo not shown) | -23.6
Cc1cc(Br)ccc1OCC(=O)N1CCCCCC1 | -12.1
C[C@@H]1CC[C@H]2C(=O)N3[C@@H](CC[C@@H](C)[C@@H]3c3ccc(Br)cc3)C(=O)N2[C@H]1c1ccc(Br)cc1 | 5.03
O=c1nc2ccccc2c2n1CC(CN1CCN(c3cccc(Cl)c3)CC1)N2 (stereo not shown) | -63.3
CN1CCC(N(C)C(=O)c2sc3cc(F)ccc3c2Cl)CC1 | -47.9
CC(C)(C)c1ccc(OC(=O)c2ccc3snnc3c2)cc1 | 20.4
